# Compound activity as filed in PubChem BioAssay.
# Most compounds without a hit are left out; they make up all but 4% or so of the library.
# Peg3 promoter: reduces Peg3 promoter-driven luciferase expression in HeLa | HeLa PEG-Prom luciferase reporter, luminescence, overnight | inhibition, % at 20 µM | hit rate 1.7% among 360,000 | AID 588405;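 active = inhibition of at least 50% at 20 µM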
# TROY NFkB inh: inhibitors of TROY-dependent NF-kB signaling. Q293 LMP1-TROYcd NF-kB luciferase reporter, 4 h. inhibition, % at 10 µM. hit rate 0.98% among 360,000. AID 1347056;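 active = compounds whose plate-normalised and pattern-corrected inhibition of the luciferase reporter signal at the single screening dose is 50% or more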
# HIF-2a inh: HIF-2a inhibition; 786-0 RCC cells HIF-2a reporter, luciferase luminescence, overnight; inhibition, % at 18.8 µM; hit rate 0.72% among 360,000;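 active = inhibition of the luminescence signal of 40% or more relative to plate controls, in a single-dose primary screen at 18.75 µM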
# CF NFkB inh: cystic fibrosis NF-kB activation inhibition; AID 588850; hit rate 0.86% among 360,000; inhibition, % at 5 µM; KKLEB NF-kB-GFP reporter, PAF-induced, GFP fluorescence overnight;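 active = at least 50% inhibition at 5 µM, scaled per plate between neutral and stimulator controls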;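 also: PAF is a Pseudomonas aeruginosa culture filtrate used as stimulus; plate controls were PAF-stimulated DMSO wells for no effect and unstimulated DMSO wells for full effect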
# KKLEB cytotox: CF airway cell cytotoxicity counter-screen. KKLEB CF airway cells viability, ATPlite luminescence, overnight; stronger effect = lower value; cells stimulated with P. aeruginosa culture filtrate. activity change (cytotoxicity), % at 5 µM. hit rate 0.36% among 360,000. AID 602141;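 active = corrected activity change at or below -50% at 5 µM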
# TWEAK-Fn14 inh: inhibitors of TWEAK-Fn14 interaction signaling | inhibition, % at 10 µM | TWEAK-stimulated Fn14 reporter cells, luciferase luminescence, 8 h | hit rate 2% among 360,000; in the data active = inhibition above about 50%
# Active calls of the source: *; . = not tested or not shown.
SMILES,Peg3 promoter,TROY NFkB inh,HIF-2a inh,CF NFkB inh,KKLEB cytotox,TWEAK-Fn14 inh
Oc1ccc(C[C@H]2CNC(=S)N2CC2CCCN2C[C@H](Cc2ccccc2)N2C[C@H](Cc3ccc(O)cc3)N(CC3CCCCC3)C2=S)cc1 (some centres not stated),97*,7,-10,36,-2,29
CC(C)(C)c1cc(C(=O)NN)n(Cc2ccc(F)cc2)n1,5,3,13,9,-15,0
CCOc1ccc(-c2c(C(=O)N/N=C/c3c[nH]c4ccccc34)nnn2-c2nonc2N)cc1,28,6,21,-22,23,58*
CCOc1ccc(C(=O)CCc2nc3ccccc3s2)cc1,-39,54*,-176,0,15,46
CCN(C(=O)CSc1ncccn1)c1cccc2ccccc12,-6,11,18,-5,11,3
CCn1cc([N+](=O)[O-])c(C(=O)Nc2ccn(C34CC5CC(CC(C5)C3)C4)n2)n1,6,-4,17,9,9,2
NC(=S)N=Nc1c(O)n(Cc2ccc(Br)cc2)c2ccccc12,18,20,35,42,-52*,-5
O=C(CSc1ncnc2c1oc1ccccc12)Nc1nc2ccccc2s1,56*,29,21,46,-34,-40
COc1cc2cc(-c3ccc(OC)c(OC)c3C)nc(N)c2cc1OC,65*,13,23,10,2,-12
Nc1cc2c3ccccc3ccc2c2ccccc12,72*,37,-318,88*,-78*,103*
Oc1ccc(CN2CCc3ccccc3C2)c2cccnc12,94*,-18,-13,17,-14,-11
CN1/C(=C\C(=O)C(F)F)C(C)(C)c2ccccc21,4,2,12,3,-12,1
CC1=CC(=O)C(Sc2ccc(C)cc2)=CC1=O,60*,-41,10,80*,-36,25
O=C1/C(=C/c2cccnc2)SC(=S)N1N1CCOCC1,-4,-11,8,-6,9,2
CC(=O)NCCc1ccc(C(=O)COC(=O)c2cccs2)cc1,-178,48,-18,3,-12,61*
COc1ccccc1NC(=O)c1ccccc1NS(=O)(=O)c1cccs1,9,18,9,7,-6,6
CCN1CCCC1CNC(=O)c1ccc2c(c1)NC(=O)/C(=C\c1ccc(C)cc1)S2 (configuration not stated),102*,-32,-2,10,-13,-76
O=C(CSc1nc2nn(-c3ccccc3)c(=O)c-2c2n1CCCCC2)c1ccc(O)c(O)c1,12,6,-21,-13,-8,-27
S=C(Nc1ccc(N2CCOCC2)cc1)Nc1ccc2nc(-c3ccco3)c(-c3ccco3)nc2c1,13,4,-9,-3,1,72*
COCCN1Cc2cc3cc(C)ccc3nc2SC1=Nc1cccc(OC)c1,-13,-11,-23,2,-2,16
CNC[C@@H]1OCc2ccccc2-c2ccccc2C(=O)N([C@H](C)CO)C[C@@H]1C,-6,-13,8,-19,19,4
CC[C@@]1(C(=O)OC)N[C@H](CN(C)S(=O)(=O)c2ccc(C(F)(F)F)cc2)[C@@H]2C(=O)N(C)C(=O)[C@@H]21,-5,17,-3,-30,18,83*
CCN(CC)CCN(C(=O)c1ccc2c(c1)CCCC2)c1nc2ccc(C)cc2s1,-32,-13,-28,5,0,12
O=C(c1ccccc1)c1ccc(N2CCN(C(=O)c3ccc(F)cc3F)CC2)c(F)c1,5,24,-5,13,3,31
Cc1ccc(C)c(N(CC(=O)N2CCCC2)S(C)(=O)=O)c1,13,20,22,6,-5,-13
SMILES,Peg3 promoter,TROY NFkB inh,HIF-2a inh,CF NFkB inh,KKLEB cytotox,TWEAK-Fn14 inh
CN(C)CCNC(=S)Nc1ccc(F)c(F)c1F,4,1,10,16,8,7
COCCNC(=O)C1(C)CCCN(C(=O)COc2ccccc2)C1 (configuration not stated),-5,0,9,8,-1,23
O=C(Nc1ccc(C(F)(F)F)cc1)C1CCN(S(=O)(=O)c2ccc(N3CCCC3=O)cc2)CC1,18,16,16,-21,-2,6
CC1=CC(=C(C#N)c2nc3ccccc3s2)C=C(C)N1c1ccc(F)cc1,-121,11,-170,-10,-1,-11
O=C(CSc1nc(=O)n(CCN2CCOCC2)c2c1CCCC2)Nc1ccc(F)cc1F,9,-2,14,-8,-12,-4
COc1ccc(-c2cc(C(F)(F)F)nc(N3CCN(Cc4ccccc4)CC3)n2)cc1OC,5,7,16,4,-8,7
CC(=O)OCCCNc1cc(SCc2ccco2)c2nonc2c1[N+](=O)[O-],46,9,-1,1,2,11
CCc1ccc(/C=N/n2c(COc3ccccc3)n[nH]c2=S)cc1,25,22,-3,-5,13,13
CCOC(=O)O[C@]1(C(=O)COC(=O)CC)CC[C@H]2[C@@H]3CCC4=CC(=O)C=C[C@]4(C)[C@H]3[C@@H](O)C[C@@]21C,-30,14,16,77*,9,8
Cc1cc(C)nc(SCCC(=O)Nc2ccccc2)n1,6,2,-8,-2,0,-7
COC(=O)c1ccc2nc(-c3ccc(Cl)cc3)c(Cc3ccc(OC)cc3C)n2c1,.,51*,-35,.,.,81*
CC(=O)N(C)c1ccc(N=C2C(=O)Nc3ccccc32)cc1,20,39,16,-5,2,14
CCCCCCN1C[C@H](n2cc(-c3ccc(F)cc3)nn2)[C@@H](O)C[C@@H]1c1ccc(Cl)cc1,98*,-1,4,27,-7,16
C#CCOCCOCCOCCNc1nc(N2CCN(C(=O)CCCCCCCCCCNC(=O)[C@H](CCCCN)n3cc(C)nn3)CC2)nc(N2CCN(C(=O)CCCCCCCCCCNC(=O)[C@@H]([C@H](C)CC)n3cc(CCCCCN)nn3)CC2)n1,94*,31,4,4,11,-71
Cc1ccc(NS(=O)(=O)c2cc(NC(=O)c3ccc4c(c3)NC(=O)CS4)ccc2C)c(C)c1,44,64*,30,-8,8,72*
